Experimental data reported in the supplement of paper PMC10849652.
The full data set covers some 7,900 targets. This sample favours those with a hit. About 0.6% of all pairs of compound and target were hits. Unmarked numbers belong to inactive results.

Experiments:
Assay in all cases: log2 fold change, soluble protein after heating vs DMSO (PISA); higher = thermal stabilisation; K562 cells, 10 uM, 30 min; active = over 0.2 and 3.5 SD of the protein, either way, in both replicates (recomputed)
[1] = compound: CS(=O)(=O)c1ccc(-c2cnc(N)c(C(=O)Nc3ccccc3)n2)cc1
How it was run: (§1)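 Values are thermal stability changes relative to control samples and are taken from duplicates. They are stated as log2 fold changes. Before quantification by TMTpro 16plex LC-MS/MS with equalised channel sums, K562 cells at 2×10^6 cells/mL were treated with 10 μM compound for 30 min, heated in aliquots for 3 min across 48°C-58°C, pooled, extracted in PBS with 0.5% NP-40 at 4°C, and centrifuged at 21,000xg for 90 min to give the soluble supernatant.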

crizotinib = compound: C[C@@H](Oc1cc(-c2cnn(C3CCNCC3)c2)cnc1N)c1c(Cl)ccc(F)c1Cl [crizotinib]
How it was run: as §1

[2] = compound: C[C@@H]1COCCN1C2=NC(=NC(=C2)C3(CC3)S(=O)(=O)C)C4=C5C=CNC5=CC=C4
How it was run: as §1

[3] = compound: C[C@H](C1=CC=C(C=C1)C(=O)NC2=C3C=CNC3=NC=C2)N
How it was run: as §1

duvelisib = compound: C[C@H](Nc1ncnc2nc[nH]c12)c1cc2cccc(Cl)c2c(=O)n1-c1ccccc1 [duvelisib]
How it was run: as §1

gandotinib = compound: Cc1cc(Nc2cc(CN3CCOCC3)c3nc(C)c(Cc4ccc(Cl)cc4F)n3n2)n[nH]1 [gandotinib]
How it was run: as §1

tozasertib = compound: Cc1cc(Nc2cc(N3CCN(C)CC3)nc(Sc3ccc(NC(=O)C4CC4)cc3)n2)n[nH]1 [tozasertib]
How it was run: as §1

[4] = compound: Cc1cc(SCc2sc(-c3ccc(C(F)(F)F)cc3)nc2C)ccc1OCC(=O)O
How it was run: as §1

doramapimod = compound: Cc1ccc(-n2nc(C(C)(C)C)cc2NC(=O)Nc2ccc(OCCN3CCOCC3)c3ccccc23)cc1 [doramapimod]
How it was run: as §1

ispinesib = compound: Cc1ccc(C(=O)N(CCCN)[C@@H](c2nc3cc(Cl)ccc3c(=O)n2Cc2ccccc2)C(C)C)cc1 [ispinesib]
How it was run: as §1

Chain of UniProt Q86Y07 (Q86Y07 whole entry, looked up): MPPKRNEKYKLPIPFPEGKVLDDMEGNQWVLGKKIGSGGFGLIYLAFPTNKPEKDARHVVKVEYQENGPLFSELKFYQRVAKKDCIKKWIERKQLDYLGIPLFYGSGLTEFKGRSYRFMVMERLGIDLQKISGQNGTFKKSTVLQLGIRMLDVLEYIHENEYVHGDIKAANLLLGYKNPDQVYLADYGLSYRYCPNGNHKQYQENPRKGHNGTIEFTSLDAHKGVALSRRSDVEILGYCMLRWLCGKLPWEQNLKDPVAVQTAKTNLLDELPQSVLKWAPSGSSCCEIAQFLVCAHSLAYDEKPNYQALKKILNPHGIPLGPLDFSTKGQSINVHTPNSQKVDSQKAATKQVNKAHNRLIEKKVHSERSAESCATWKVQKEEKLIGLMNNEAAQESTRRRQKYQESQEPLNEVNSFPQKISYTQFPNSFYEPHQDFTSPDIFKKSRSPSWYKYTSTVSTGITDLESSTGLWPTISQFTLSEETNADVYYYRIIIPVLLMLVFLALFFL
Chain of UniProt Q8NDZ6 (Q8NDZ6 whole entry, looked up): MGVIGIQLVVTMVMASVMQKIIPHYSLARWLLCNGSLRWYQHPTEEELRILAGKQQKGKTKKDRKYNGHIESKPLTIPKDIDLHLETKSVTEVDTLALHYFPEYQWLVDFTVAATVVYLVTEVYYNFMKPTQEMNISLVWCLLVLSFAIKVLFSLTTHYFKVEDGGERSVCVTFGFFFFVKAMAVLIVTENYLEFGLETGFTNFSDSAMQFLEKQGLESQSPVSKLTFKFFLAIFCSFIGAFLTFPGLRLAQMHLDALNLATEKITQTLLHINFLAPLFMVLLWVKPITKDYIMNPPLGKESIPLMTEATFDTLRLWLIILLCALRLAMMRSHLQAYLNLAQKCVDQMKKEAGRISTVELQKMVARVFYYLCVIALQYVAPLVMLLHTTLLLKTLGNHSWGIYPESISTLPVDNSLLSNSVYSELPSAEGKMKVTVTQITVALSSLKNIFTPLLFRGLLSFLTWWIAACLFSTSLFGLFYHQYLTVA
Chain of UniProt Q86UV5 (Q86UV5 whole entry, looked up): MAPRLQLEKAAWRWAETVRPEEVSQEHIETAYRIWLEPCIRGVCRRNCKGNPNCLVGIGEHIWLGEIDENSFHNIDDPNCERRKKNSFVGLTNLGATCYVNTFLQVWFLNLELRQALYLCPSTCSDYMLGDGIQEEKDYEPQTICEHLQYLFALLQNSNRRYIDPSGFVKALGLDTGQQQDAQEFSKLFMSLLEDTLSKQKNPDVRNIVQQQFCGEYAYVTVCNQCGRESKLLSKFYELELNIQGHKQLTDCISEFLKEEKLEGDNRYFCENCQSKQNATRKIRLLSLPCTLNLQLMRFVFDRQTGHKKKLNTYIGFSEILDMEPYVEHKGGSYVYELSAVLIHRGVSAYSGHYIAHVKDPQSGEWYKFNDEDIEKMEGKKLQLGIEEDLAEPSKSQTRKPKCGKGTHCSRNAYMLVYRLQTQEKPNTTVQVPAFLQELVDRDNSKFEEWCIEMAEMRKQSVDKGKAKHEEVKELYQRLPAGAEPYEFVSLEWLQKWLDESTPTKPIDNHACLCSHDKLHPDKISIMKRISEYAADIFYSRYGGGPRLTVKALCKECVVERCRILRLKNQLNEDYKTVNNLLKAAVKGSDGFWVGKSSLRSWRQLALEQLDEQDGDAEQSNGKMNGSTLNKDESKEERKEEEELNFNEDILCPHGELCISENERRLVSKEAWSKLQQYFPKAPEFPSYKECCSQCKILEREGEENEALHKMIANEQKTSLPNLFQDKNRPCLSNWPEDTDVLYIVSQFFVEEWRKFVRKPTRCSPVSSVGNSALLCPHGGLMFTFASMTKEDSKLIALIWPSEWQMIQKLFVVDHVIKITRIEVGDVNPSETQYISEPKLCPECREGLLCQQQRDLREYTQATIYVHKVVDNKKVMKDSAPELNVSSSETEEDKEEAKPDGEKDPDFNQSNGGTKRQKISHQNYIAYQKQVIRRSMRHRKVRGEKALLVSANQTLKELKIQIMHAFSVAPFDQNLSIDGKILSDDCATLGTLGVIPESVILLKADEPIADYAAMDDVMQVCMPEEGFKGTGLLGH
Chain of UniProt Q92890 (Q92890 whole entry, looked up): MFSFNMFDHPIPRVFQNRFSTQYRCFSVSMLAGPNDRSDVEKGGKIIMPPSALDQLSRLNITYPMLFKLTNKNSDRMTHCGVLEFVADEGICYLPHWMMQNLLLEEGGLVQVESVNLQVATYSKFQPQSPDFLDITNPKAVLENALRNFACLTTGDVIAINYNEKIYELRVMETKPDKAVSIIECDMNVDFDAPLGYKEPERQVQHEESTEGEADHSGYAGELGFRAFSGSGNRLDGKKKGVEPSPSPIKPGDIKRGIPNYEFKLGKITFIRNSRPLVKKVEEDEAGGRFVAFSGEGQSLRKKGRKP
Chain of UniProt P49754 (P49754 whole entry, looked up): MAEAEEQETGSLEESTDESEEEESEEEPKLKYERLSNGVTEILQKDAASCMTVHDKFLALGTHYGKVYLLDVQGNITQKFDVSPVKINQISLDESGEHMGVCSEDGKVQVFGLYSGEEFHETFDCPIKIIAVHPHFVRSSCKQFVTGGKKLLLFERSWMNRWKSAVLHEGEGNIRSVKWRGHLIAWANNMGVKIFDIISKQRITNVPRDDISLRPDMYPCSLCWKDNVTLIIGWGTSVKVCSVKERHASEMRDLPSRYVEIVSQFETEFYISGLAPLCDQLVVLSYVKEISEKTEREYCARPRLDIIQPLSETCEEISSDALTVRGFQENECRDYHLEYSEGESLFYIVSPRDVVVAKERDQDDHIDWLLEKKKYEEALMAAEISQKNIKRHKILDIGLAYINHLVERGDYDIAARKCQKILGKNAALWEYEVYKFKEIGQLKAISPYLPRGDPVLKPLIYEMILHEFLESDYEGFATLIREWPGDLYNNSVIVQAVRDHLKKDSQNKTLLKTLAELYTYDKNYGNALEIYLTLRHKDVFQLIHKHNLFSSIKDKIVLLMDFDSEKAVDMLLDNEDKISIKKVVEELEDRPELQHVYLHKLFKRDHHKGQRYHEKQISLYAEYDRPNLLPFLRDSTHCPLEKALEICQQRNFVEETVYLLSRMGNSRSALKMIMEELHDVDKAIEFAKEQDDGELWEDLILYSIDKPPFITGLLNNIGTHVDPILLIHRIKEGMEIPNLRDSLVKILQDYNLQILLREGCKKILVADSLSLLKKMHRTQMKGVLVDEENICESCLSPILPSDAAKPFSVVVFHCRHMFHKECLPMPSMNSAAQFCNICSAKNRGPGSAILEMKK
Chain of UniProt Q9P0T7 (Q9P0T7 whole entry, looked up): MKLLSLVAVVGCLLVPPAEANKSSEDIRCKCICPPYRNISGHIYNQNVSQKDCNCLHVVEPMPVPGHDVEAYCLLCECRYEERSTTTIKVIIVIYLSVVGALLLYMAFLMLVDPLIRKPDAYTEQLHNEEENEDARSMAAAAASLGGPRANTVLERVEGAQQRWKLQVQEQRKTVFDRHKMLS
Chain of UniProt Q9BVJ6 (Q9BVJ6 whole entry, looked up): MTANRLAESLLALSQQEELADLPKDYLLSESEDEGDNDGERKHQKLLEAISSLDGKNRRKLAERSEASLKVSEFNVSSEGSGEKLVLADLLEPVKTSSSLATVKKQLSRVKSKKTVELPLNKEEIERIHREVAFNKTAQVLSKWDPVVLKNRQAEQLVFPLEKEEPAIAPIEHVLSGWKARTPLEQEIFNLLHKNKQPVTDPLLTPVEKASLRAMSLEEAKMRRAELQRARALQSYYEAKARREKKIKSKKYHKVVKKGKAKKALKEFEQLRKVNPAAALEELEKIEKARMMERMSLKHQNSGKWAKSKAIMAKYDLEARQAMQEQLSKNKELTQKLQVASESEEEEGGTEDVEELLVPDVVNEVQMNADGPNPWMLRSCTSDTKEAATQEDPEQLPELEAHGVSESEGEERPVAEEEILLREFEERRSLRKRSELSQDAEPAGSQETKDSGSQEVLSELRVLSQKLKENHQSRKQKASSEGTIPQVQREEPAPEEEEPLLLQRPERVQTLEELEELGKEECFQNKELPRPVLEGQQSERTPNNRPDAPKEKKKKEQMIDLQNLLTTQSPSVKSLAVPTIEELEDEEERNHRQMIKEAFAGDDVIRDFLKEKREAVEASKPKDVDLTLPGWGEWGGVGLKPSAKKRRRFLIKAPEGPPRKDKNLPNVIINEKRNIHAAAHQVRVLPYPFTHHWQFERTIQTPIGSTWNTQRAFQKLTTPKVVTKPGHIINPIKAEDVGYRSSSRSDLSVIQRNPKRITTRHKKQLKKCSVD
Chain of UniProt Q01081 (Q01081 whole entry, looked up): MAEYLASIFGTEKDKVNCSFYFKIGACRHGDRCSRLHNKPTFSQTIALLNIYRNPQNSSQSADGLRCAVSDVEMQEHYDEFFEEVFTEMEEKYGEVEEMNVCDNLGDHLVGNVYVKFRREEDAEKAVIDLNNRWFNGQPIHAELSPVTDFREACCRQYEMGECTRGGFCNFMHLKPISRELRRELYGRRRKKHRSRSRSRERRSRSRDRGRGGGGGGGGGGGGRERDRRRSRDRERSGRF
Chain of UniProt Q9UL33 (Q9UL33 whole entry, looked up): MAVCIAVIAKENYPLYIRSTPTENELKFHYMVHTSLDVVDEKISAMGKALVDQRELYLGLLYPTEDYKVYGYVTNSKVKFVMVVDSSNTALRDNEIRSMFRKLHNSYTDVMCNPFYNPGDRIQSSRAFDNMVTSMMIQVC
Chain of UniProt Q96LJ8 (Q96LJ8 whole entry, looked up): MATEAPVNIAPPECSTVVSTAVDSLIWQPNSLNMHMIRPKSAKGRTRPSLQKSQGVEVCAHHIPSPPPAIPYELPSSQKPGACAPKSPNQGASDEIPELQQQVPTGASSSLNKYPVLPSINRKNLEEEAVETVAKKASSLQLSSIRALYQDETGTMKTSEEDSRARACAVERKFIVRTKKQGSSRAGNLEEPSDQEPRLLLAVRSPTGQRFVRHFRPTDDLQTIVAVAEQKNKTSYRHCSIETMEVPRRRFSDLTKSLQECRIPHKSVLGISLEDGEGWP

| Target | log2 fold change [1] | log2 fold change (crizotinib) | log2 fold change [2] | log2 fold change [3] | log2 fold change (duvelisib) | log2 fold change (gandotinib) | log2 fold change (tozasertib) | log2 fold change [4] | log2 fold change (doramapimod) | log2 fold change (ispinesib) |
| --- | --- | --- | --- | --- | --- | --- | --- | --- | --- | --- |
| VPS8 (UniProt Q8N3P4) | 0.024 | -0.12 | 0.016 | 0.127 | 0.038 | -0.097 | 0.065 | 0.083 | 0 | -0.154 |
| UFD1 isoform 1 (UniProt Q92890) | -0.029 | 0.004 | -0.032 | -0.022 | 0.043 | -0.099 | -0.027 | -0.04 | 0.007 | 0.036 |
| TMEM9 (UniProt Q9P0T7) | -0.026 | -0.026 | 0.029 | -0.197 | -0.012 | -0.026 | -0.049 | 0.014 | 0.048 | -0.093 |
| VPS41 (UniProt P49754) | 0.003 | -0.213 | -0.009 | 0.03 | 0.008 | -0.117 | 0.01 | 0.046 | 0.034 | -0.138 |
| UBXN10 (UniProt Q96LJ8) | -0.03 | -0.121 | -0.091 | -0.09 | -0.017 | 0.161 | -0.122 | -0.008 | -0.014 | -0.124 |
| TRAPPC2L (UniProt Q9UL33) | 0.009 | -0.035 | 0.054 | 0.035 | 0.026 | -0.023 | 0.015 | 0.001 | -0.143 | 0.119 |
| UTP14A (UniProt Q9BVJ6) | -0.059 | -0.035 | -0.382 | 0.274 | -0.128 | 0.151 | 0.05 | 0.065 | 0.172 | -0.171 |
| TMEM161B (UniProt Q8NDZ6) | 0.026 | -0.096 | 0.004 | 0.002 | 0.128 | -0.156 | 0.063 | 0.11 | -0.024 | -0.055 |
| VPS13B (UniProt Q7Z7G8) | 0.023 | 0.015 | 0.045 | -0.033 | -0.064 | -0.062 | -0.01 | 0.015 | 0.028 | -0.134 |
| TNPO2 (UniProt O14787) | 0.019 | -0.153 | 0.046 | -0.037 | 0.03 | -0.059 | 0.077 | 0.048 | 0.011 | -0.14 |
| UBAP2L isoform 1 (UniProt Q14157) | -0.034 | 0.077 | 0.009 | -0.008 | 0.022 | -0.007 | -0.062 | -0.056 | 0.034 | -0.026 |
| VRK2 (UniProt Q86Y07) | 0.048 | -0.16 | 0.015 | 0.472 (active) | -0.01 | -0.08 | -0.057 | 0.012 | 0.026 | -0.115 |
| U2AF1 isoform 2 (UniProt Q01081) | -0.046 | 0.067 | 0.03 | -0.134 | 0.044 | -0.005 | 0.05 | 0.114 | -0.143 | 0 |
| USP48 isoform 8 (UniProt Q86UV5) | 0.03 | -0.036 | 0.066 | -0.133 | 0.088 | -0.197 | 0.334 | 0.212 | -0.1 | -0.07 |
| WDR43 (UniProt Q15061) | 0.008 | 0.08 | 0.016 | -0.051 | 0.062 | 0.009 | -0.012 | -0.053 | -0.035 | 0.081 |
